# Test results: PubChem BioAssay (EPA / NIEHS)
# Active and inactive are the calls of the source. The calls were made as follows: active = hit-call score of the fitted dose curve at least 0.9, where 1 is the maximum; inactive = score below 0.9.
# Experiments:
# Conditions in all cases: mRNA level, 48 h; actives raise or lower the signal
# [1] = read-out: Cytochrome P450 (CYP1A2), CYP1A2 (gene 1544); assay: LTEA_HepaRG_CYP1A2: Life Technologies and Expression Analysis (LTEA) Assay for Cytochrome P450 (CYP1A2) using HepaRG (AID 2283479)
# Method in brief: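 HepaRG, 48 h exposure, top 100 uM, half-log 8-pt, 0.5% DMSO vehicle, duplicates. Readout: TaqMan qRT-PCR of CYP1A2 mRNA, housekeeping-normalized (ACTB/GAPDH/POLR2A). Gain/loss fit relative to DMSO baseline.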
# [2] = read-out: cysteine-aspartic acid protease (CASP8), CASP8 (gene 841); assay: LTEA_HepaRG_CASP8: Life Technologies and Expression Analysis (LTEA) Assay for cysteine-aspartic acid protease (CASP8) using HepaRG (AID 2283480)
# Method in brief: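 Differentiated HepaRG cells in serum-free induction medium, 48 h exposure, eight-point half-log series from 100 uM in 0.5% DMSO, duplicates. CASP8 mRNA by qRT-PCR, normalized to ACTB, GAPDH, POLR2A; bidirectional fit versus DMSO.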
# [3] = read-out: Cytochrome P450 (CYP2B6), CYP2B6 (gene 1555); assay: LTEA_HepaRG_CYP2B6: Life Technologies and Expression Analysis (LTEA) Assay for Cytochrome P450 (CYP2B6) using HepaRG (AID 2283481)
# Method in brief: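 Read-out is CYP2B6 mRNA by TaqMan qRT-PCR, normalized to three housekeeping genes and fitted bidirectionally against 0.5% DMSO baseline. Human HepaRG cells received test chemicals for 48 h, top concentration 100 uM, half-log dilutions.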
# [4] = read-out: Cytochrome P450 2C19 (Homo sapiens) (UniProt P33261); assay: LTEA_HepaRG_CYP2C19: Life Technologies and Expression Analysis (LTEA) Assay for CYP2C19 using HepaRG (AID 2283482)
# Method in brief: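 HepaRG, 48 h chemical exposure, 8-pt half-log series from 100 uM in 0.5% DMSO, duplicates. Readout: CYP2C19 mRNA by TaqMan qRT-PCR, housekeeping-normalized. Bidirectional fit vs DMSO baseline; phenobarbital 1mM as induction control.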
# [5] = read-out: CYP2C8 (gene 1558); assay: LTEA_HepaRG_CYP2C8: Life Technologies and Expression Analysis (LTEA) Assay for CYP2C8 using HepaRG (AID 2283483)
# Method in brief: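 Differentiated HepaRG cells in serum-free induction medium exposed 48 h in duplicate to 8 half-log concentrations from 100 uM in 0.5% DMSO. CYP2C8 mRNA by qRT-PCR normalized to ACTB, GAPDH, POLR2A; bidirectional fit versus DMSO.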
# [6] = read-out: CYP2C9 (gene 1559); assay: LTEA_HepaRG_CYP2C9: Life Technologies and Expression Analysis (LTEA) Assay for CYP2C9 using HepaRG (AID 2283484)
# Method in brief: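 Differentiated human HepaRG cells in serum-free induction medium were exposed 48 h to chemicals in 8-point half-log series from 100 uM (0.5% DMSO), in duplicate. CYP2C9 mRNA was measured by qRT-PCR, normalized to ACTB/GAPDH/POLR2A, with bidirectional fitting versus DMSO.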
# [7] = read-out: CYP2E1 (gene 1571); assay: LTEA_HepaRG_CYP2E1: Life Technologies and Expression Analysis (LTEA) Assay for CYP2E1 using HepaRG (AID 2283485)
# Method in brief: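 Differentiated HepaRG cells were treated in duplicate for 48 h with chemicals in 0.5% DMSO, from 100 uM downward in half-log dilutions. RNA was then analysed by qRT-PCR for CYP2E1 induction or loss.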
# [8] = read-out: CYP4A11 (gene 1579); assay: LTEA_HepaRG_CYP4A11: Life Technologies and Expression Analysis (LTEA) Assay for CYP4A11 using HepaRG (AID 2283486)
# Method in brief: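 CYP4A11 transcript levels were quantified by TaqMan qRT-PCR after HepaRG human liver cells were treated for 48 hours with test chemicals (top 100 uM, half-log dilutions, 0.5% DMSO). Gain or loss of signal was fitted relative to DMSO.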
# [9] = read-out: Cytochrome P450 3A4 (Homo sapiens) (UniProt P08684); assay: LTEA_HepaRG_CYP3A4: Life Technologies and Expression Analysis (LTEA) Assay for CYP3A4 using HepaRG (AID 2283487)
# Method in brief: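 In a human hepatic line (HepaRG), duplicate wells were treated 48 h with up to 100 uM chemical in half-log dilutions. Endpoint: CYP3A4 mRNA induction or loss relative to 0.5% DMSO vehicle, by qRT-PCR.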
# [10] = read-out: Pro-epidermal growth factor (Homo sapiens) (UniProt P01133); assay: LTEA_HepaRG_EGF: Life Technologies and Expression Analysis (LTEA) Assay for Epidermal growth factor (EGF) using HepaRG (AID 2283489)
# Method in brief: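 qRT-PCR readout of EGF transcript after 48 h chemical exposure of HepaRG cells; eight concentrations from 100 uM down in half-log steps, duplicate wells, 0.5% DMSO vehicle. Bidirectional curve fitting against DMSO baseline.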
# [11] = read-out: Early growth response protein 1 (EGR1) transcription factor, EGR1 (gene 1958); assay: LTEA_HepaRG_EGR1: Life Technologies and Expression Analysis (LTEA) Assay for Early growth response protein 1 (EGR1) transcription factor using HepaRG (AID 2283490)
# Method in brief: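 Differentiated HepaRG cells in serum-free induction medium exposed 48 hours, duplicate, to 8 half-log concentrations up to 100 uM in 0.5% DMSO. EGR1 mRNA measured by TaqMan qRT-PCR, normalized to ACTB, GAPDH, POLR2A; bidirectional fit versus DMSO.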
# [12] = read-out: Ezrin (EZR), EZR (gene 7430); assay: LTEA_HepaRG_EZR: Life Technologies and Expression Analysis (LTEA) Assay for Ezrin (EZR) using HepaRG (AID 2283491)
# Method in brief: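 Gain or loss of EZR mRNA is scored relative to 0.5% DMSO in human HepaRG cultures treated 48 h with test chemicals in duplicate, eight half-log concentrations from 100 uM.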
# [13] = read-out: CYP3A5 (gene 1577); assay: LTEA_HepaRG_CYP3A5: Life Technologies and Expression Analysis (LTEA) Assay for CYP3A5 using HepaRG (AID 2283493)
# Method in brief: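 mRNA induction or loss of CYP3A5 assessed in HepaRG after 48 h dosing, 100 uM top concentration, duplicate wells; TaqMan qRT-PCR with ACTB, GAPDH, POLR2A normalization; 0.5% DMSO as negative control.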
# [14] = read-out: Fatty Acid-Binding Protein 1 (FABP1), FABP1 (gene 2168); assay: LTEA_HepaRG_FABP1: Life Technologies and Expression Analysis (LTEA) Assay for Fatty Acid-Binding Protein 1 (FABP1) using HepaRG (AID 2283494)
# Method in brief: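 Differentiated human HepaRG cells exposed 48 h in serum-free induction medium to eight half-log concentrations up to 100 uM (0.5% DMSO), duplicate. FABP1 mRNA by qRT-PCR, normalised to ACTB, GAPDH, POLR2A; bidirectional fitting against DMSO.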
# [15] = read-out: Cytochrome P450 7A1 (Homo sapiens) (UniProt P22680); assay: LTEA_HepaRG_CYP7A1: Life Technologies and Expression Analysis (LTEA) Assay for Cytochrome P450 7A1 (CYP7A1) using HepaRG (AID 2283496)
# Method in brief: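 Gene expression endpoint in human HepaRG liver cells treated for 48 h with test chemicals (up to 100 uM, 0.5% DMSO). Values come from bidirectional concentration-response fitting versus DMSO.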
# [16] = read-out: Glutathione S-Transferase (GSTA2), GSTA2 (gene 2939); assay: LTEA_HepaRG_GSTA2: Life Technologies and Expression Analysis (LTEA) Assay for Glutathione S-Transferase (GSTA2) using HepaRG (AID 2283497)
# Method in brief: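 Differentiated human HepaRG cells were exposed in duplicate for 48 h in serum-free induction medium, 8 points from 100 uM top in half-log steps, 0.5% DMSO. GSTA2 mRNA was measured by TaqMan qRT-PCR, normalized to ACTB, GAPDH and POLR2A; bidirectional fit versus DMSO.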
# [17] = read-out: DNA damage-inducible transcript 3 (DDIT3), DDIT3 (gene 1649); assay: LTEA_HepaRG_DDIT3: Life Technologies and Expression Analysis (LTEA) Assay for DNA damage-inducible transcript 3 (DDIT3) using HepaRG (AID 2283488)
# Method in brief: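 Changes in DDIT3 transcript, in either direction relative to 0.5% DMSO vehicle, were quantified by TaqMan qRT-PCR after 48 h chemical exposure of HepaRG cells at 8 concentrations, maximum 100 uM.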
# [18] = read-out: Cytochrome P450 4A22 (Homo sapiens) (UniProt Q5TCH4); assay: LTEA_HepaRG_CYP4A22: Life Technologies and Expression Analysis (LTEA) Assay for Cytochrome P450 4A22 (CYP4A22) using HepaRG (AID 2283495)
# Method in brief: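 HepaRG, 48 h post-plating -> serum-free induction medium; dosed 48 h, duplicate, 8 conc. (100 uM top, half-log), 0.5% DMSO. Readout: CYP4A22 mRNA by qRT-PCR, ACTB/GAPDH/POLR2A normalization; gain/loss fit relative to DMSO.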
# Chain of Cytochrome P450 3A4 (Homo sapiens) (P08684 whole entry, looked up): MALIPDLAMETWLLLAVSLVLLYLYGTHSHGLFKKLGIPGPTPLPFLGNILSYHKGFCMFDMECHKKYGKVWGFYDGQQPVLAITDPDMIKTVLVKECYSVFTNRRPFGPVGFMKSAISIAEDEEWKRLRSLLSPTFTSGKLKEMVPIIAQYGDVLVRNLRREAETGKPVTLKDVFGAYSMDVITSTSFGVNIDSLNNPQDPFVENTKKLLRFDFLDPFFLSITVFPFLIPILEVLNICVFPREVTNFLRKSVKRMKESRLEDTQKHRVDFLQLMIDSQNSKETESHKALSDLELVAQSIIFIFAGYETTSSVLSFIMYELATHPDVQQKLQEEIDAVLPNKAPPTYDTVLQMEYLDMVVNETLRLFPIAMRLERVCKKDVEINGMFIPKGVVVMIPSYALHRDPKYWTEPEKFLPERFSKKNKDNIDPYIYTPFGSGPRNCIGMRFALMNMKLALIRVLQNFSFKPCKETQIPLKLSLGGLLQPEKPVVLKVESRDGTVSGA
# Chain of Cytochrome P450 2C19 (Homo sapiens) (P33261 whole entry, looked up): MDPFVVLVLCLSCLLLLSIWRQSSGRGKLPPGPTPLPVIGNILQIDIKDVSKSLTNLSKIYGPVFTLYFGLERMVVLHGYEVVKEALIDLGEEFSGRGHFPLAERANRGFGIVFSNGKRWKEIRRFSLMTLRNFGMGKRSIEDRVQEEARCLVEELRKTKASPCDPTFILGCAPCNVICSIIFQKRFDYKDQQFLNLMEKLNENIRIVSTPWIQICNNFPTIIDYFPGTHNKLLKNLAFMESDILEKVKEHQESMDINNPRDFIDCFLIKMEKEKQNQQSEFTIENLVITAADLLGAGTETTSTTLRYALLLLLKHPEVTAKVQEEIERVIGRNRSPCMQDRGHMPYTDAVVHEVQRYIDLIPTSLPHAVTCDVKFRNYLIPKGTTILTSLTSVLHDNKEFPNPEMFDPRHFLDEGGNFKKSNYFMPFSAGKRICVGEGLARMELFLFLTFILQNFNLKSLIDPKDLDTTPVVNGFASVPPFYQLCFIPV
compound,measurement,setting,value
Nc1cccc2c(N)cccc12,AC50,[1],20.1 µM (active)
same,outcome,[2],inactive
same,AC50,[3],2.68 µM (active)
same,outcome,[4],inactive
same,outcome,[5],inactive
same,outcome,[6],inactive
same,AC50,[7],50 µM (active)
same,AC50,[8],50 µM (active)
same,outcome,[9],inactive
same,outcome,[10],inactive
same,outcome,[11],inactive
same,outcome,[12],inactive
same,outcome,[13],inactive
same,AC50,[14],50 µM (active)
same,AC50,[15],10.1 µM (active)
same,AC50,[16],50 µM (active)
C=C(C)C(=O)OCCC(F)(F)C(F)(F)C(F)(F)C(F)(F)C(F)(F)C(F)(F)F,outcome,[1],inactive
same,outcome,[2],inactive
same,AC50,[3],11.8 µM (active)
same,outcome,[4],inactive
same,outcome,[5],inactive
same,outcome,[6],inactive
same,AC50,[7],20.1 µM (active)
same,outcome,[8],inactive
same,outcome,[9],inactive
same,outcome,[10],inactive
same,outcome,[11],inactive
same,outcome,[12],inactive
same,outcome,[13],inactive
same,outcome,[14],inactive
same,outcome,[15],inactive
CC(O)CO (stereo not given),outcome,[1],inactive
same,outcome,[2],inactive
same,outcome,[3],inactive
same,outcome,[4],inactive
same,outcome,[5],inactive
same,outcome,[6],inactive
same,outcome,[7],inactive
same,outcome,[8],inactive
same,outcome,[9],inactive
same,outcome,[17],inactive
same,outcome,[10],inactive
same,outcome,[11],inactive
same,outcome,[12],inactive
same,outcome,[13],inactive
same,outcome,[14],inactive
same,outcome,[15],inactive
CC(=O)NC1(c2cccc(F)c2)CCN(CC[C@@]2(c3ccc(Cl)c(Cl)c3)CN(c3ccccc3)C(=O)CO2)CC1,outcome,[1],inactive
same,outcome,[2],inactive
same,outcome,[3],inactive
same,outcome,[4],inactive
same,outcome,[5],inactive
same,outcome,[6],inactive
same,AC50,[7],11 µM (active)
same,AC50,[8],13.1 µM (active)
same,AC50,[9],3.67 µM (active)
same,AC50,[17],41.5 µM (active)
same,outcome,[10],inactive
same,AC50,[11],72.4 µM (active)
same,AC50,[12],41.5 µM (active)
same,AC50,[13],75 µM (active)
same,outcome,[14],inactive
same,AC50,[15],38 µM (active)
Cc1oc(-c2ccccc2)nc1CCOc1ccc(C[C@H](Nc2ccccc2C(=O)c2ccccc2)C(=O)O)cc1,AC50,[1],27.2 µM (active)
same,AC50,[2],32.1 µM (active)
same,AC50,[3],18.5 µM (active)
same,AC50,[4],23.3 µM (active)
same,AC50,[5],25.2 µM (active)
same,AC50,[6],22.5 µM (active)
same,AC50,[7],17.1 µM (active)
same,AC50,[8],28.1 µM (active)
same,AC50,[9],12.7 µM (active)
same,AC50,[10],24.9 µM (active)
same,AC50,[11],87.9 µM (active)
same,AC50,[12],70 µM (active)
same,AC50,[13],30.5 µM (active)
same,AC50,[14],23.1 µM (active)
same,AC50,[15],23.4 µM (active)
CCCCC(CC)COC(=O)CCCCC(=O)OCC(CC)CCCC (stereo not given),outcome,[1],inactive
same,outcome,[2],inactive
same,outcome,[3],inactive
same,outcome,[4],inactive
same,outcome,[5],inactive
same,outcome,[6],inactive
same,outcome,[7],inactive
same,outcome,[8],inactive
same,outcome,[9],inactive
same,outcome,[10],inactive
same,outcome,[11],inactive
same,outcome,[12],inactive
same,outcome,[13],inactive
same,outcome,[14],inactive
same,outcome,[15],inactive
CC(C)(C)c1ccc(O)c(C(C)(C)C)c1,AC50,[1],0.104 µM (active)
same,outcome,[2],inactive
same,outcome,[3],inactive
same,outcome,[4],inactive
same,outcome,[5],inactive
same,outcome,[6],inactive
same,outcome,[7],inactive
same,outcome,[8],inactive
same,AC50,[9],50 µM (active)
same,outcome,[10],inactive
same,outcome,[11],inactive
same,outcome,[12],inactive
same,outcome,[13],inactive
same,outcome,[14],inactive
same,outcome,[18],inactive
same,outcome,[15],inactive
same,outcome,[16],inactive
